Results as given in PubChem BioAssay AID651956 (Broad Institute, 2012).
Entries with a potency or affinity are not part of this list. Records with an inconclusive call do not appear. Calls of active or inactive are those of the source.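 Rule for the calls: active = in every test run, a fitted half-maximal concentration for signal decrease at or below twice the highest tested concentration; inconclusive = runs disagree, flat 30 to 70% decrease, or poor fit; inactive = the rest.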

Test: activation of miR-122 Renilla sensor silencing – cell-based, Huh7 psiCHECK-miR122, Renilla luciferase, cherry-picked, dose response (AID 651956);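 note: Renilla luciferase from a miR-122 sensor reporter so lower signal means miR-122 activation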
Settings: Huh7 psiCHECK-miR122 Renilla luciferase reporter, 48 h; series mostly up to 35 µM

Row | Structure (SMILES) | outcome
1 | CN1C(=O)c2cc(NS(=O)(=O)c3cccc(F)c3)ccc2OC[C@@H]2O[C@@H](CC(=O)NCCN3CCCCC3)CC[C@H]21 | inactive
2 | COc1ccc(OC)c(Nc2cc(C)nc3ccc(C)cc23)c1 | inactive
3 | C/C=C/c1ccc([C@@H]2[C@@H](CN(C)C(=O)CC)N(C(=O)NC(C)C)[C@H]2CO)cc1 | inactive
4 | COc1cccc(S(=O)(=O)N(C)C[C@@H]2Oc3cc(C4=CCCCC4)ccc3S(=O)(=O)N([C@H](C)CO)C[C@@H]2C)c1 | inactive
5 | c1ccc(CCCNCCCn2cnc3c(OCc4ccccc4)ncnc32)cc1 | inactive
6 | COc1ccc(-c2ccc(C#N)c(OC(=O)c3c(Cl)cccc3Cl)n2)cc1 | inactive
7 | CN1C(=O)c2cc(NC(=O)c3cccs3)ccc2OC[C@@H]2O[C@@H](CC(=O)O)CC[C@@H]21 | inactive
8 | CCCNC(=O)N1[C@H](CO)[C@@H](c2ccccc2)[C@H]1CNC(=O)c1ccccc1 | inactive
9 | CN1C(=O)c2cc(NC(=O)c3cccs3)ccc2OC[C@@H]2O[C@@H](CC(=O)NCCN3CCCCC3)CC[C@H]21 | inactive
10 | COc1ccc(NC(=O)N(C)C[C@@H]2Oc3cc(C#CCC(C)C)ccc3S(=O)(=O)N([C@@H](C)CO)C[C@@H]2C)cc1 | inactive
11 | Cc1cc(C)cc(Oc2ccc(NC(=O)C3CC=CCC3C(=O)O)cc2)c1 (stereo not drawn) | inactive
12 | C/C=C/c1ccc([C@H]2[C@@H](CO)N(C(=O)CC)[C@H]2CNC(=O)CC)cc1 | inactive
13 | CN1C(=O)c2cc(NC(=O)c3cccc(F)c3)ccc2OC[C@H]2O[C@H](CC(=O)N3CCc4ccccc4C3)CC[C@H]21 | inactive
14 | CCCNC(=O)C[C@@H]1CC[C@@H]2[C@@H](COc3ccc(NC(=O)Nc4ccccc4F)cc3C(=O)N2C)O1 | inactive
15 | c1cnc(N2CCN(Cc3c[nH]c4ccccc34)CC2)nc1 | inactive
16 | CN1C(=O)c2cc(NC(=O)Cc3ccccc3)ccc2OC[C@H]2O[C@H](CC(=O)O)CC[C@H]21 | inactive
17 | COc1nnc(-c2ccc(N3CCOCC3)c(NC(=O)c3ccccc3)c2)c2ccccc12 | inactive
18 | CNc1nc(NCC2CCCCC2)c2sccc2n1 | inactive
19 | Cc1cc(C(F)F)n2ncc(C(=O)NCCc3ccccc3Cl)c2n1 | inactive

Row | Structure (SMILES) | outcome
20 | Cc1ccc(OCC(O)Cn2c(=N)n(Cc3ccccc3)c3ccccc32)cc1 (stereo not drawn) | inactive
21 | CN1CCN(c2ccc(Cl)cc2NC(=O)c2ccc(S(=O)(=O)N3CCCCCC3)cc2)CC1 | inactive
22 | C[C@@H]1CN([C@@H](C)CO)C(=O)c2cc(NC(=O)Nc3ccc(C(F)(F)F)cc3)ccc2O[C@@H]1CN(C)CC1CCCCC1 | inactive
23 | C/C=C/c1ccc([C@@H]2[C@@H](CO)N(Cc3ccccn3)[C@H]2CNC(=O)CC)cc1 | inactive
24 | CO[C@@H]1CN(C)C(=O)c2ccc(NS(C)(=O)=O)cc2OC[C@H](C)N(C(=O)CN(C)C)C[C@@H]1C | inactive
25 | CN(C)C(=O)C[C@@H]1CC[C@@H]2[C@@H](COc3ccc(NC(=O)C4CC4)cc3C(=O)N2C)O1 | inactive
26 | C/C=C/c1ccc([C@H]2[C@@H](CO)N(C(=O)C3CC3)[C@H]2CNC(=O)NC(C)C)cc1 | inactive
27 | CN(C)CCCNC(=O)C[C@H]1CC[C@H]2[C@H](COc3ccc(NC(=O)c4cccc(F)c4)cc3C(=O)N2C)O1 | inactive
28 | CO[C@H]1CN(C)C(=O)c2ccc(NS(C)(=O)=O)cc2OC[C@H](C)N(C(=O)CN(C)C)C[C@H]1C | inactive
29 | CC(=O)N1[C@H](CN(C(=O)c2ccc(F)cc2)C(C)C)[C@H](c2ccccc2)[C@@H]1CO | inactive
30 | COCCNC(=O)C[C@H]1CC[C@@H]2[C@H](COc3ccc(NC(=O)C4CCOCC4)cc3C(=O)N2C)O1 | inactive
31 | CCNC(=O)CCC(=O)Nc1cc(Cl)ccc1C | inactive
32 | CC(C)Oc1ccc(C(CCN)C2CCCCC2)cc1 (stereo not drawn) | inactive
33 | CN1C(=O)c2cc(NC(=O)c3cccs3)ccc2OC[C@@H]2O[C@H](CC(=O)NCCN3CCCCC3)CC[C@H]21 | inactive
34 | CC(=O)N1[C@H](CO)[C@@H](c2ccccc2)[C@H]1CN(C(=O)NC(C)C)C1CCCC1 | inactive
35 | CC(=O)Nc1ccc2c(c1)C(=O)N(C)[C@H]1CC[C@H](CC(=O)NC3CCCCC3)O[C@@H]1CO2 | inactive
36 | CCN(CC)S(=O)(=O)c1ccc(NC(=O)Nc2cccc(C(F)(F)F)c2)cc1 | inactive
37 | CC(C)N(C[C@@H]1N[C@@H](CO)[C@@H]1c1ccccc1)S(=O)(=O)c1ccccc1 | inactive
38 | CCC(=O)Nc1ccc2c(c1)C(=O)N(C)[C@@H]1CC[C@H](CC(=O)Nc3cccc(OC)c3)O[C@@H]1CO2 | inactive
